biological target: AMP-activated protein kinase, AMPK (Homo sapiens) (UniProt P54646+O43741+P54619+Q9UGJ0+Q9Y478+Q13131+Q9UGI9); assay: AMP-dependent Kinase enzyme assay. An in vitro enzyme assay that detects ADP turnover that is directly proportional to AMPK activity. This uses naive AMPK that is activated during the assay with MK-8722; assay type: functional; set-up: scale not given: direction of the effect not stated beside the values; conditions: 30 µM

SMILES	Percent Effect
CCCN1CCC(N(C)C(=O)c2cc(C)nc3cc(F)ccc23)CC1	-6.76%
CC(=O)N1CCN(CCNC(=O)NC(C)Cn2ccnc2)CC1 (stereo not given)	-2.62%
O=C(NCc1cc(-c2ccccc2)no1)NC1CCCCNC1=O (stereo not given)	-4.86%
CN(C)CCN(Cc1ccc(C#N)cc1)C(=O)c1ccn(C)c(=O)c1	15.4%
CC1(C)CC1(C(=O)N1CC(c2cccnc2)C1)c1ccccc1F (stereo not given)	-6.17%
O=C(C1CCCCN1Cc1nccn1CC(F)(F)F)N1CCCC1 (stereo not given)	-9.13%
Cc1ccccc1SCC(=O)Nn1cnnc1	3.33%
O=C1CCCCCN1Cc1nc(C2(c3ccc(F)cc3)CCOC2)no1 (stereo not given)	8.29%
O=C(NCc1nncn1C1CC1)c1ccccc1OCC1CC1	1.41%
Cc1nc(CNCc2ccc(OC34CCCN(CC3)C4)cc2)n[nH]1 (stereo not given)	-5.44%
O=C(CC1CCCC1)NCCS(=O)(=O)N1CCN(c2ncccn2)CC1	-1.03%
CCC[C@@H]1CN(Cc2cnc(-c3cccs3)nc2)C[C@H]1C(=O)O	-8.24%
CCC1c2ccccc2CCN1CCCS(C)(=O)=O (stereo not given)	-1.94%
COC(=O)c1ccoc1CN(C)CC(=O)NC1CCS(=O)(=O)C1 (stereo not given)	-0.853%
O=C(NC1CCN(C2CC2)CC1)c1cn(-c2ccc(Cl)cc2)nn1	0.108%
Cc1ccc2[nH]c(CNC(=O)C3CC4(CCNCC4)CN3C)nc2c1C (stereo not given)	-16.1%
COC(=O)c1ncccc1N1CCC(C(O)c2ccccc2)CC1 (stereo not given)	12.8%
CC1CCN(Cc2ccccc2CNC(=O)C2CNC(=O)N2)CC1 (stereo not given)	-1.18%
Cc1cc(NCCc2nc(C)cs2)nc(-c2cccnc2)n1	5.81%
O=C(COc1ccc(F)cc1F)N1CCOCC(O)(CN2CCCC2)C1 (stereo not given)	8.54%

SMILES	Percent Effect
COC[C@@H]1CCCN1C(=O)CCc1c(C)nn(C)c1C	-3.67%
CCN(CC)S(=O)(=O)NCC1COc2ccccc2O1 (stereo not given)	8.6%
COCc1ccccc1NC(=O)CCNC(=O)c1ccoc1	-3.07%
Cc1cc(C(=O)N2CCC(CCC(=O)NCCN(C)C)CC2)ccc1O	21.5%
CC(Cc1cccc(F)c1)C(=O)NS(=O)(=O)c1ccc2c(c1)OCCO2 (stereo not given)	3.32%
COc1cccc(CCC(=O)Nc2c(C)nn(C)c2C)c1OC	15.8%
CCCC(C#N)NC(=O)c1sccc1CC (stereo not given)	6.7%
Cc1c(NC(=O)c2ncn[nH]2)cccc1C(=O)NC(C)(C)C	5.84%
CN(Cc1csc(-c2cccs2)n1)Cc1cccnc1N	3.93%
CCC(C)Oc1ccc(CNCCNC(C)=O)cc1Cl (stereo not given)	-6.19%
COc1ccc(Cl)cc1CN(C)C(=O)CN1C(=O)OC[C@@H]1C(C)C	1.71%
O=C(Cc1ccccc1O)NC1CCCN(c2ccccc2F)C1=O (stereo not given)	8.51%
Cc1c(CN2CCc3[nH]cnc3C2C2CC2)[nH]c2ccc(F)cc12 (stereo not given)	3.62%
CCOc1ccc(CN(C)C(=O)c2nc(N3CCCC3)ncc2Cl)cc1	-1.93%
COCC(=O)N1CCN(C(C)c2ncc(-c3ccccc3)o2)CC1 (stereo not given)	2.58%
CCOC(=O)c1n[nH]cc1CN1CCOC(Cc2ccc(F)cc2)C1 (stereo not given)	1.89%
CCNc1ncc(C(=O)NCc2csc(C)n2)cn1	-2.12%
c1ccn2c(C3CCCN3Cc3nc(C4CC4)no3)nnc2c1 (stereo not given)	2.28%
Cc1c(CN2CCc3[nH]cnc3C2C(=O)O)[nH]c2ccc(F)cc12 (stereo not given)	3.73%
CNS(=O)(=O)CC(=O)N1CCC(c2cc3ccccc3[nH]2)CC1	16.4%
